Test results taken from PubChem BioAssay (NCATS).
Results filed as inconclusive are left out. Active and inactive are the calls of the source. Unless noted, calls come from the whole dose curve; as a rule, active = well fitted curve in the direction sought with a large enough effect; inconclusive = small, poorly fitted or top-dose-only effect, or another doubt; inactive = no such curve, though single readings can be large; an effect the other way counts as inactive or inconclusive.

Tests used:
[1] = Primary qHTS for inhibitors of nuclear receptor binding SET domain protein 2 (NSD2) in an isogenic RCH-ACV NSD2 p.E1099K mutant (9B) (AID 1645876); note: nearly all actives have a fitted effect of over 70% in size; note: potency is the fitted concentration of half-maximal effect
[2] = Primary qHTS for inhibitors of nuclear receptor binding SET domain protein 2 (NSD2) in an RCH-ACV wild type WT cells (2C) (AID 1645877); note: nearly all actives have a fitted effect of over 70% in size; note: potency is the fitted concentration of half-maximal effect
[3] = molecular target: Glutathione peroxidase 1 (Homo sapiens) (UniProt P07203); assay: Primary qHTS Assay for Inhibitors of Recombinant Selenoprotein Glutathione Peroxidase 1 (GPX1) (AID 1845191); note: nearly all actives have a fitted effect of over 65% in size
In short: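 NADPH consumption tracked by fluorescence at 340/450 nm between t=0 and t=15 min, room temperature. Final mix: 10 nM GPX1, 100 nM glutathione reductase, 1 mM GSH, 0.5 mM NADPH, 0.5 mM cumene hydroperoxide, 0.01% BSA; 30 min compound–enzyme preincubation.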

[4] = molecular target: Phospholipid hydroperoxide glutathione peroxidase GPX4 (Homo sapiens) (UniProt P36969); assay: Primary qHTS Assay for Inhibitors of Recombinant Selenoprotein Glutathione Peroxidase 4 (GPX4) (AID 1845192); note: nearly all actives have a fitted effect of over 65% in size; for activity change, negative = inhibition: % is set by controls: 0 for no effect and ±100 for the full control effect
In short: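 NADPH consumption followed by fluorescence at 340/450 nm, t=0 and after 15 min at room temperature. Reaction started with cumene hydroperoxide (0.5 mM final) after 30 min compound–GPX4 preincubation; final 200 nM GPX4, 100 nM GR, 1 mM GSH, 0.5 mM NADPH.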

[5] = qHTS drug screen for cell cycle checkpoint inhibitors in PARPi-resistant BRCA-mutant ovarian cancer cell lines. (AID 1963452; calls by dose curve; note: potency is the fitted concentration of half-maximal effect); details: PEO1/OlaR viability, CellTiter-Glo luminescence, 96 h; for Z-AUC: stronger effect = lower value
In short: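 PEO1, PEO4 and PEO1/OlaR ovarian cancer cells, 600 per well, exposed 96 h at 37C to a dilution series. Viability read by CellTiter-Glo luminescence, normalized to DMSO and empty wells; activity summarized as Z-AUC.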

[6] = molecular target: Catechol O-methyltransferase (Homo sapiens) (UniProt P21964); assay: Confirmatory Screen for Target Class Profiling of Small Molecule Inhibitors of Methyltransferases (AID 1745852; calls by dose curve; note: potency is the fitted concentration of half-maximal effect; for activity change, negative = inhibition: % is set by controls: 0 for no effect and ±100 for the full control effect); details: MTase-Glo luminescence, SAH detection, recombinant enzyme; measured here: COMT max response; stronger effect = lower value
[7] = molecular target: Guanidinoacetate N-methyltransferase (Homo sapiens) (UniProt Q14353); assay: as above; details: MTase-Glo luminescence, SAH detection, recombinant enzyme; activity change, negative = inhibition: at 57.3 µM (top of the series) unless noted
[8] = molecular target: Nicotinamide N-methyltransferase (Homo sapiens) (UniProt P40261); assay: as above; details: MTase-Glo luminescence, SAH detection, recombinant enzyme; measured here: NNMT max response; stronger effect = lower value
[9] = molecular target: Phenylethanolamine N-methyltransferase (Homo sapiens) (UniProt P11086); assay: as above; details: MTase-Glo luminescence, SAH detection, recombinant enzyme; measured here: PNMT max response; stronger effect = lower value
[10] = NCATS anti-infectives library activity on HEK293 viability as a counter-qHTS vs the C. elegans viability qHTS (AID 1745854);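 note: HEK293 cells exposed to compounds for 24 hr before the viability read; % is set by controls: 0 for no effect and ±100 for the full control effect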
In short: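 Counter-screen for cytotoxicity: HEK293, 24 hr, 37C, compounds up to 41.7 uM final (a dilution series, 1:5). Readout CellTiter-Glo luminescence, 10 min RT. Digitonin control, 83.3 uM final.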

[11] = NCATS anti-infectives library activity on the primary C. elegans qHTS viability assay (AID 1745855; calls by dose curve)
In short: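 GFP read-out by 488 nm laser cytometry at day 0, 3 and 7, gated on object perimeter, area and peak intensity, scored viability of PE254-GFP-FLuc worms exposed to compound in S medium with bacterial capsules at 21 °C.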

[12] = measured here: PEO1 parental Z-AUC

Chain of Glutathione peroxidase 1 (Homo sapiens) (P07203 whole entry, looked up): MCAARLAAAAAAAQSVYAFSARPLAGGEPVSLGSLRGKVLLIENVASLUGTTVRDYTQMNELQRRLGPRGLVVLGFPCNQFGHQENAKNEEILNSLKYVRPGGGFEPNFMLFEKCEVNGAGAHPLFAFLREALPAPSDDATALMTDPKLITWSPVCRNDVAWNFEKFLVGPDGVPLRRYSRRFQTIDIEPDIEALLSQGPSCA
Chain of Phospholipid hydroperoxide glutathione peroxidase GPX4 (Homo sapiens) (P36969 whole entry, looked up): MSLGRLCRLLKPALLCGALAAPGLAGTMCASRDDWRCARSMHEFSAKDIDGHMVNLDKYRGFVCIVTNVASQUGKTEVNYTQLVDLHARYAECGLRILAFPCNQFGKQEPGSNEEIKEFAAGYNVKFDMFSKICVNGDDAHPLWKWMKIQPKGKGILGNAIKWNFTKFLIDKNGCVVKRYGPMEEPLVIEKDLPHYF
Chain of Catechol O-methyltransferase (Homo sapiens) (P21964 whole entry, looked up): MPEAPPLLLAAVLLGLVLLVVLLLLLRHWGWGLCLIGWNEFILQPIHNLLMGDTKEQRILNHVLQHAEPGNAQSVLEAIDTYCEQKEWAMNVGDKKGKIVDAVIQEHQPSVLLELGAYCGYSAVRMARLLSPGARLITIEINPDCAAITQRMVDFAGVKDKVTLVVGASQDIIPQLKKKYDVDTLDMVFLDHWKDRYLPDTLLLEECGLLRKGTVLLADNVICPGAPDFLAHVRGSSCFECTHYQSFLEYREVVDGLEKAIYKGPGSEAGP
Chain of Phenylethanolamine N-methyltransferase (Homo sapiens) (P11086 whole entry, looked up): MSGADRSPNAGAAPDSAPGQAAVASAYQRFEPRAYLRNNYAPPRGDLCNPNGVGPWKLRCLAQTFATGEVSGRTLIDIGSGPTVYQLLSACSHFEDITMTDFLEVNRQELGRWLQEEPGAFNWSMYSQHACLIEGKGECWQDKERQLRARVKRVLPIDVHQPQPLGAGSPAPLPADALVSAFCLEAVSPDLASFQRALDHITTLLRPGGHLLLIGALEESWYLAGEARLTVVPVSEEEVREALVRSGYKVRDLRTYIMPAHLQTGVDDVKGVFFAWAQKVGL
Chain of Nicotinamide N-methyltransferase (Homo sapiens) (P40261 whole entry, looked up): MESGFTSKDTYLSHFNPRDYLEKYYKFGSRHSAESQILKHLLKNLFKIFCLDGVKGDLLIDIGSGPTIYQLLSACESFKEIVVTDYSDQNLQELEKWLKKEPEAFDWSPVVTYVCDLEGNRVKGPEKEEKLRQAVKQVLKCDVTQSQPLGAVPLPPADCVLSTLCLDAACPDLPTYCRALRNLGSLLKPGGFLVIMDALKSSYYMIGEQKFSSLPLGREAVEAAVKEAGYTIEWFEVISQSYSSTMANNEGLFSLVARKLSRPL

SMILES: CCC(=O)NC[C@H](Cc1ccc(OCCc2nc(-c3ccccc3)oc2C)cc1)N/C(C)=C\C(=O)c1ccc(C(F)(F)F)cc1
- Potency [1]: inactive
- Potency [2]: inactive
- Potency [3]: inactive
- Potency [4]: inactive
- Z-AUC [5]: 0.763 (inactive)
- Z-AUC [5, 12]: 0.398
- Z-AUC ([5]; measured here: PEO4 Z-AUC): 0.423

SMILES: Cc1cc(C(=O)Nc2nc3cccc(Cl)c3n2C2CCCCN(C(=O)/C=C/CN(C)C)C2)ccn1 (centres undefined)
- Potency [1]: 6.51 µM (active)
- Potency [2]: 6.51 µM (active)
- Potency [3]: inactive

SMILES: CCN1CCN(c2ccc(Nc3ccc(-c4ccc(C(N)=O)cc4)n4ncnc34)cc2)CC1
- Potency [1]: 9.2 µM (active)
- Potency [2]: 7.31 µM (active)
- activity [6]: -0.444%
- activity change, negative = inhibition [7]: 0%
- activity [8]: -65.3%
- activity [9]: -8.41%
- Potency [3]: inactive

SMILES: c1ccc(-c2cc(CCC3CCNCC3)c3ccccc3n2)cc1
- Potency [1]: 16.6 µM (active)
- Potency [2]: 13.2 µM (active)
- Potency [3]: inactive
- Potency [4]: inactive
- Z-AUC [5]: -0.417 (inactive)
- Z-AUC [5, 12]: 0.0933
- Z-AUC ([5]; measured here: PEO4 Z-AUC): 0.16

SMILES: N#Cc1cccnc1N1CCN(C(=O)c2cccc(Cc3n[nH]c(=O)c4ccccc34)c2)CC1
- Potency [1]: 0.0332 µM (active)
- Potency [2]: 0.0209 µM (active)
- Potency [3]: inactive
- Potency [4]: inactive
- Z-AUC [5]: -1.35 (inactive)
- Z-AUC [5, 12]: -2.79
- Z-AUC ([5]; measured here: PEO4 Z-AUC): -1.63

SMILES: O=Nc1c(-c2c(O)[nH]c3ccc(F)cc23)[nH]c2ccccc12
- Potency [1]: 1.84 µM (active)
- Potency [2]: 2.06 µM (active)
- Potency [3]: inactive

SMILES: Nc1ccc(F)cc1NC(=O)c1ccc(CNC(=O)/C=C/c2cccnc2)cc1
- Potency [1]: 1.05 µM (active)
- Potency [2]: 1.18 µM (active)
- outcome [10]: inactive
- Potency [11]: inactive
- Potency [3]: inactive
- Potency [4]: inactive
- Z-AUC [5]: -1.13 (inactive)
- Z-AUC [5, 12]: -0.9
- Z-AUC ([5]; measured here: PEO4 Z-AUC): -0.779

SMILES: CC(=O)NCCNc1cc(Cl)nn2c(-c3cccc(S(=O)(=O)N(C)C)c3)c(C)nc12
- Potency [1]: 7.31 µM (active)
- Potency [2]: 4.61 µM (active)
- Potency [3]: inactive

SMILES: Nc1cc(C(F)(F)F)c(-c2nc(N3CCOCC3)nc(N3CCOCC3)n2)cn1
- Potency [1]: 0.742 µM (active)
- Potency [2]: 0.525 µM (active)
- Potency [3]: inactive
- Potency [4]: inactive
- Z-AUC [5]: -0.884 (inactive)
- Z-AUC [5, 12]: -0.21
- Z-AUC ([5]; measured here: PEO4 Z-AUC): -0.177

SMILES: O=C(NO)c1cnc(NC2(c3ccccc3)CC2)nc1
- Potency [1]: 7.42 µM (active)
- Potency [2]: 7.42 µM (active)
- outcome [10]: inactive
- Potency [3]: inactive
- Potency [4]: inactive
- Z-AUC [5]: -0.236 (inactive)
- Z-AUC [5, 12]: 0.229
- Z-AUC ([5]; measured here: PEO4 Z-AUC): 0.185

SMILES: C=CC(=O)Nc1ccc(F)c(-c2ncnc3[nH]cc(C(=O)OCC)c23)c1
- Potency [1]: 16.6 µM (active)
- Potency [2]: 14.8 µM (active)
- Potency [3]: inactive
- Potency [4]: inactive
- Z-AUC [5]: 0.543 (inactive)
- Z-AUC [5, 12]: 0.95
- Z-AUC ([5]; measured here: PEO4 Z-AUC): 0.747

SMILES: O=C(CCCCCCNC(=O)c1cnc(N(c2ccccc2)c2ccccc2Cl)nc1)NO
- Potency [1]: 2.63 µM (active)
- Potency [2]: 2.09 µM (active)
- outcome [10]: inactive
- Potency [3]: inactive
- Potency [4]: inactive
- Z-AUC [5]: 0.102 (inactive)
- Z-AUC [5, 12]: -0.152
- Z-AUC ([5]; measured here: PEO4 Z-AUC): -0.286

SMILES: CCNCCc1ccc(CN(CC)c2cc(OC)ccc2[C@@H]2CCc3cc(O)ccc3C2)cc1
- Potency [1]: 6.61 µM (active)
- Potency [2]: 7.42 µM (active)
- Potency [3]: inactive
- Potency [4]: inactive
- Z-AUC [5]: -0.771 (inactive)
- Z-AUC [5, 12]: -0.865
- Z-AUC ([5]; measured here: PEO4 Z-AUC): -1.44

SMILES: Oc1cccc(Nc2ccnc3[nH]c4ccccc4c23)c1
- Potency [1]: 4.11 µM (active)
- Potency [2]: 4.11 µM (active)
- activity [6]: -17.6%
- Potency [7]: 48.2 µM (active)
- activity [8]: -74.1%
- activity [9]: -25.8%
- Potency [3]: inactive

SMILES: CC[C@H](NC(=O)[C@H](C)NC)C(=O)N1C[C@@H](O)C[C@H]1Cc1c(-c2[nH]c3cc(F)ccc3c2C[C@@H]2C[C@H](O)CN2C(=O)[C@H](CC)NC(=O)[C@H](C)NC)[nH]c2cc(F)ccc12
- Potency [1]: 5.25 µM (active)
- Potency [2]: 18.6 µM (active)
- outcome [10]: inactive
- Z-AUC [5]: 1.52 (inactive)
- Z-AUC [5, 12]: 1.38
- Z-AUC ([5]; measured here: PEO4 Z-AUC): 0.68

SMILES: C[C@]12CCCN1CC1=NNC(=O)c3cc(F)cc4[nH]c2c1c34
- Potency [1]: 10.5 µM (active)
- Potency [2]: 3.72 µM (active)
- outcome [10]: inactive
- Potency [11]: inactive
- Potency [3]: inactive
- Potency [4]: inactive
- Z-AUC [5]: -0.827 (inactive)
- Z-AUC [5, 12]: -0.713
- Z-AUC ([5]; measured here: PEO4 Z-AUC): 0.783

SMILES: O=C1NC(=O)/C(=C\c2ccc(-c3ccc(F)cc3O)o2)S1
- Potency [1]: 13 µM (active)
- Potency [2]: 11.6 µM (active)

SMILES: [N-]=[N+]=N[C@]1(CO)O[C@@H](n2ccc(N)nc2=O)[C@@H](O)[C@@H]1O
- Potency [1]: 5.17 µM (active)
- Potency [2]: 3.66 µM (active)
- outcome [10]: inactive

SMILES: CC[C@H](Nc1ncnc2nc[nH]c12)c1oc2ccccc2c(=O)c1-c1cccc(F)c1
- Potency [1]: 1.32 µM (active)
- Potency [2]: 1.48 µM (active)
- Potency [3]: inactive
- Potency [4]: inactive
- Z-AUC [5]: 0.58 (inactive)
- Z-AUC [5, 12]: 0.184
- Z-AUC ([5]; measured here: PEO4 Z-AUC): 0.542

SMILES: CC[C@H](C)[C@@H]([C@@H](CC(=O)N1CCC[C@H]1[C@H](OC)[C@@H](C)C(=O)N[C@@H](Cc1ccccc1)c1nccs1)OC)N(C)C(=O)[C@@H](NC(=O)[C@H](C(C)C)N(C)C)C(C)C
- Potency [1]: inactive
- Potency [2]: inactive
- Potency [3]: inactive
- Potency [4]: inactive
- Potency [5]: 27.5 µM (active)
- Z-AUC [5, 12]: -3.14
- Z-AUC ([5]; measured here: PEO4 Z-AUC): -2.96
